Only some compounds are listed: those with a hit (about 3.4% of all), similar ones and a draw of the others.
Tau fluor counter – Counterscreen qHTS for Inhibitors of Tau Fibril Formation, Fluorescence Polarization | tau K18 P301L Alexa594 fluorescence, heparin fibrillization | Potency, µM (titrated, usually from 57.7 µM) | 280,000 compounds, 0.93% hits | AID 1463, 2008; further: nearly all actives have a fitted effect of over 55% in size
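Human tau K18 P301L (15 uM unlabeled, 0.24 uM Alexa 594-labeled) in 100 mM sodium acetate pH 7 with 20 uM heparin, 6 hr at 37 C. ThT 30 uM added, 1 hr ambient; Alexa 594 FP and total fluorescence read at 555/632 nm.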
Tau ThT inhib – qHTS for Inhibitors of Tau Fibril Formation, Thioflavin T Binding; Microtubule-associated protein tau (Homo sapiens), P10636; recombinant tau K18 P301L (four-repeat tau fragment), heparin-induced fibrillization, ThT fluorescence; Potency, µM (doses to about 57.4 µM), actives largely listed as inhibitors; 270,000 compounds, 2.1% hits; further: nearly all actives have a fitted effect of over 55% in size
Target sequence (P10636 561-689 P618L limits assumed): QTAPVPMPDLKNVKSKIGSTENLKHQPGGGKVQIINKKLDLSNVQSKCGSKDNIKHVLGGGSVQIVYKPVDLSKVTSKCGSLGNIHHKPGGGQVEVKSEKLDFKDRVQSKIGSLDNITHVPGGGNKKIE
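Aggregation was driven by heparin (20 uM final) acting on recombinant tau […] bearing P301L in 100 mM sodium acetate pH 7; fibrils were detected with Thioflavin T.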
GoLoco inh red – qHTS Assay for Inhibitors of RGS12 GoLoco Motif Activity (Red Fluorophore). Guanine nucleotide-binding protein G(i) subunit alpha-1 (Homo sapiens), P63096. Gai1:RGS12 GoLoco peptide FP, rhodamine, 10 min. Potency, µM (titrated, usually from 61.6 µM), most hits filed as inhibitors. 230,000 compounds, 0.44% hits. AID 880, 2007; active means well fitted inhibition curve with a large enough effect, not every such curve was filed as active; inactive means no such curve, though single readings can be large or run the other way; further: nearly all actives have a fitted effect of over 30% in size
Target sequence (P63096 whole entry, looked up): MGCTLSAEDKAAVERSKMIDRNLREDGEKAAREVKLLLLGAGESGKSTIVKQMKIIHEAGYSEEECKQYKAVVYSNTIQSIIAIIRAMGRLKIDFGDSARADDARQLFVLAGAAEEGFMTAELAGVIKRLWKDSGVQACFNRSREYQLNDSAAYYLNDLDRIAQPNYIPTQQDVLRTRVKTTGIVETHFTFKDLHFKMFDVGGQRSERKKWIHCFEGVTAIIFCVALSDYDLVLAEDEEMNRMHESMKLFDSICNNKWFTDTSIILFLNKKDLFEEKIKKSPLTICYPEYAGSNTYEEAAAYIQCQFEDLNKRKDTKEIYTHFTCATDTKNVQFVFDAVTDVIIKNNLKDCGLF
Tau fibril FP – qHTS for Inhibitors of Tau Fibril Formation, Fluorescence Polarization; AID 1468, 2008; Microtubule-associated protein tau (Homo sapiens), P10636; K18 P301L tau heparin fibrillization, Alexa594 FP, 6 h; Potency, µM (highest dose often 57.7 µM), most hits filed as inhibitors; 280,000 compounds, 0.39% hits; further: nearly all actives have a fitted effect of over 55% in size
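Read-out: fluorescence polarization of Alexa 594-labeled tau (0.24 uM), 555 nm excitation, 632 nm emission. Mixtures held 15 uM unlabeled K18 P301L, compound and 20 uM heparin, pH 7 acetate buffer, incubated 6 hr at 37 C.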
JMJD2E inh – qHTS Assay for Inhibitors of Human Jumonji Domain Containing 2E (JMJD2E). Potency, µM (highest dose often 57.1 µM), most hits filed as inhibitors. JMJD2E catalytic domain, FDH-coupled NADH fluorescence (FDH is formaldehyde dehydrogenase). Lysine-specific demethylase 4E (Homo sapiens), B2RXH2. 230,000 compounds, 1.6% hits; active means well fitted inhibition curve with a large enough effect, not every such curve was filed as active; inconclusive means small, poorly fitted or top-dose-only effect, or another doubt; inactive means no such curve, though single readings can be large or run the other way; further: nearly all actives have a fitted effect of over 50% in size
A number is an active result; n = inactive; u = inconclusive; x = no result shown; ! = repeats disagree; [ ] = remark or other dose. Unless noted, the call rests on the fitted dose curve; in most records, active means well fitted curve in the direction sought with a large enough effect; inconclusive means small, poorly fitted or top-dose-only effect, or another doubt; inactive means no such curve, though single readings can be large; an effect the other way counts as inactive or inconclusive.

SMILES | Tau fluor counter | Tau ThT inhib | GoLoco inh red | Tau fibril FP | JMJD2E inh
Cc1ccccc1NC(=S)Nc1ccc2cn[nH]c2c1 | n | u | n | n | u
Cc1cccc(NC(=O)c2ccc(F)c(S(=O)(=O)NCc3ccc4c(c3)OCO4)c2)c1 | u | n | x | n | x
Cc1ccc(NC2=Nc3ccccc3N3C2=Nc2c(c(C)nn2-c2ccccc2)C3c2ccc(O)c(O)c2)cc1 (stereo not drawn) | u | n | n | n | 28.2µM
CCC(C)Nc1nc(N)c([N+](=O)[O-])c(Nc2ccccc2OC)n1 (stereo not drawn) | u | u | n | u | n
CCn1cc2nc(SCC(=O)Nc3cc(OC)ccc3OC)n(Cc3ccc(Cl)cc3)c(=O)c2n1 | n | n | x | n | x
CC(C)c1ccc(NS(=O)(=O)c2ccc3[nH]cc(C(=O)NC4CCCCC4)c(=O)c3c2)cc1 | u | u | x | 3.55µM | x
S=C(Nc1ccc(Cl)c(Cl)c1)NC1CCN(Cc2ccccc2)CC1 | u | n | n | 25.1µM | n
Cc1cc(C)c(/C=C/c2onc(C)c2S(=O)(=O)N2CCC(C(=O)NCc3ccccc3Cl)CC2)c(C)c1 | n | n | x | n | x
Nc1ccc(N2CCCCCC2)cc1 | u | 7.08µM | n | 14.1µM | u
NC(=O)N/N=C/c1ccc(-c2ccc([N+](=O)[O-])cc2)o1 | u | x | n | n | n
Cc1ccc(S(=O)(=O)N(C(=O)c2ccncc2)c2ccc(OC(=O)c3ccncc3)c3ccccc23)c(C)c1 | u | 14µM | n | u | u
O=C(CSCc1nc2ccccc2[nH]1)Nc1ccc2ccccc2c1 | u | 22.4µM | x | u | u
O=C(O)CCCCCN1C(=O)/C(=C\c2ccc(-c3ccc(Cl)cc3)o2)SC1=S | n | x | n | n | n
COc1ccc(CNc2ccc3cn[nH]c3c2)c(OC)c1OC | u | 28.2µM | n | u | u
O=C(NCCO)c1ccccc1O | n | n | n | n | u
O=C(NCc1cccs1)C1CCN(C(=O)N2CCOc3ccc(Cl)cc32)CC1 | n | n | x | n | x
CC(=O)N1CCc2c(sc3c2c(=O)n(Cc2ccccc2)c(=O)n3CC(=O)Nc2ccc(C)c(F)c2)C1 | u | u | x | 28µM | x
Cc1nc(NC(=O)c2cc3c(C)nn(-c4ccccc4)c3s2)sc1C(=O)Nc1ccccc1 | n | n | n | u | n
Nc1c(C(=O)c2ccc(Br)s2)oc2ccccc12 | u | 10µM | n | n | n
CCN(C(=O)CN1C(=O)COc2ccc(S(=O)(=O)N3CCOCC3)cc21)c1cccc(C)c1 | n | n | x | n | x
CCCCN(CCCC)CC(O)Cn1cc(/C=C/C(=O)c2ccccc2)c2ccccc21 (stereo not drawn) | u | u | x | n | x
CC(=O)NC(c1ccco1)c1ccc2cccnc2c1O (stereo not drawn) | n | n | n | n | 25µM
COc1ccc(S(=O)(=O)Nc2ccc3c(c2)CCCN3S(=O)(=O)c2ccc(C)cc2)cc1F | u | n | x | u | x
Cc1nnc(SCc2ccccc2)c2cc3sccc3n12 | n | 22.4µM | x | u | x
O=c1oc2cc(O)ccc2cc1-c1nc2c(s1)CCc1ccccc1-2 | 11.2µM[quencher] | n | n | n | u
SMILES | Tau fluor counter | Tau ThT inhib | GoLoco inh red | Tau fibril FP | JMJD2E inh
CC1=CC(C)(C)n2c(O)c(N=N)c3c(C)c(C)cc1c32 | u | 25µM | n | n | u
O=C(Nc1ccc(S(=O)(=O)N(Cc2ccccc2)c2ccccc2)cc1)c1ccccc1F | n | n | x | u | x
COc1cccc(Cn2c(CNC(=O)CCc3ccccc3)nc3cccnc32)c1 | n | n | x | n | x
Cc1cccc2c1c1ccc3c(c1n2C)C(=O)C=CC3=O | 4µM[quencher] | 3.5µM | n | 8.9µM | n
CCOc1cc(CNc2ccc3cn[nH]c3c2)ccc1OC | u | u | n | n | u
Cc1ccc(NC(=O)/C(C#N)=C(\N)C(Cl)(Cl)Cl)nc1 | n | 25µM | 3.5µM | u | u
CCOc1ccccc1CNCc1cccn1-c1nnc(N2CCN(c3ccccc3)CC2)s1 | n | u | x | n | x
O=C(O)CCCN1C(=O)/C(=C/c2ccc(-c3nc4ccccc4s3)o2)SC1=S | n | 1.58µM | n | n | n
O=C(COC(=O)c1cccc(S(=O)(=O)N2CCc3ccccc3C2)c1)NCc1ccco1 | n | n | n | n | n
COC1=C/C(=C/c2c(N)n3nc(-c4ccc(C)cc4)sc3nc2=O)C=CC1=O | u | 10µM | n | n | n
Cc1ccc(N(CC(O)COCc2ccco2)S(=O)(=O)c2ccc(C)cc2)cc1 (stereo not drawn) | n | 31.6µM | n | u | n
COC(=O)C1=C(C)NC(C)=C(C(=O)OC)C1c1ccc2ccccc2n1 | n | n | n | n | n
NC(=O)Cn1c(=O)n(-c2ccc(F)c(Cl)c2)c(=O)c2sc3ccccc3c21 | n | n | x | n | x
Oc1cccc(Nc2nc(O)c(/C=C3\C=Nc4ccccc43)s2)c1 | 11µM[quencher] | 4µM | n | n | n
CCCCn1c(NS(=O)(=O)c2ccccc2)c(S(=O)(=O)c2ccc(C)cc2)c2nc3ccccc3nc21 | n | u | n | n | u
O=C(O)CCCCCN1C(=O)/C(=C/c2ccncc2)SC1=S | n | u | n | n | 22.4µM
Cn1c(=O)c2c(-c3ccccc3)n3c(c2n(C)c1=O)C(c1ccc([N+](=O)[O-])cc1)Nc1ccccc1-3 (stereo not drawn) | n | n | x | n | x
O=c1cc(-c2ccc([N+](=O)[O-])cc2)nc2cc(-c3ccc(F)cc3)[nH]n12 | u | 10µM | n | n | n
O=c1c(N2CCN(c3cccc(Cl)c3)CC2)csc2ccccc12 | n | 10µM | x | n | x
COc1cccc(NC(=O)c2cc3c(-c4ccc(Cl)cc4)nn(C)c3s2)c1 | u | n | x | 15.8µM | x
COc1ccc(/C=C2/CCCC(C(=O)C(F)(F)F)=C2O)cc1OC | n | u | n | n | u
Oc1ccc(/C=C/c2nc(-c3ccccc3O)n(-c3ccccc3)n2)c(O)c1 | 5.6µM[quencher] | u | x | u | x
CC(C)NC(=O)CSc1nc2ccccc2c(=O)n1Cc1ccc(C(=O)NC(C)C)cc1 | n | n | x | n | x
Cc1ccc(NC(=O)CSc2nc3ccc(NC(=O)c4cccs4)cc3s2)c(C)c1 | u | n | x | 18µM | x
Cn1c(=O)c2c(nc(NN=C3CCCC3)n2C)n(C)c1=O | 22.4µM[quencher] | 22.4µM | n | u | u
SMILES | Tau fluor counter | Tau ThT inhib | GoLoco inh red | Tau fibril FP | JMJD2E inh
CCc1ccc(NSc2ccccc2[N+](=O)[O-])cc1 | 14µM[quencher] | u | n | n | n
Cc1cc(NC(=O)Nc2ccc3c(ccn3C)c2)sn1 | 12.6µM[quencher] | u | n | u | n
O=c1c(O)c(-c2ccc(O)cc2)oc2cc(O)cc(O)c12 | u | 13µM | n | n | u
CC(=O)NNC(=O)c1sc(=S)n2c1[nH]c(=O)c1sccc12 | n | u | n | n | n
CCOC(=O)c1ccc(NC(=S)NCCc2ccccc2F)cc1 | 20µM[quencher] | n | n | 28µM | n
CN(C)c1ccc(C(O)P(=O)(OCc2ccccc2)c2ccc(N(C)C)cc2)cc1 (stereo not drawn) | n | n | n | n | n
CCOC(=O)c1c(NC(=O)C2CC2)sc(C)c1CC | n | 28µM | n | u | n

Source: PubChem (National Center for Advancing Translational Sciences (NCATS))
